SNCA viab count – counter-screen for SNCA expression inhibitors: cell viability | HEK-293-SNCA-luc viability, GF-AFC fluorescence, 24 h | Potency, µM (top dose mostly 57.1 µM), hits mostly cytotoxic | 150,000 compounds, 0.12% hits | AID 1671193; also: nearly all actives have a fitted effect of over 30% in size
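HEK-293-SNCA-luc cells (1500/well) plated 24 h, then exposed 24 h to a dilution series; GF-AFC added 30 min at 37C, fluorescence 405/540 nm; normalised to medium-only and DMSO wells, Hill fit.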
KDM5B inhibitor – KDM5B demethylase inhibition; Q9UGL1; KDM5B demethylase, FDH-coupled NADH fluorescence (FDH is formaldehyde dehydrogenase); Potency, µM (series often up to 57.7 µM), most hits filed as inhibitors; 220,000 compounds, 2.6% hits; also: nearly all actives have a fitted effect of over 70% in size
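Here, H3K4me3 peptide (12.5 µM in substrate mix) is demethylated by KDM5BΔAP, 200 nM final, after 10 min compound exposure. Formaldehyde product is coupled through FDH (0.25 U/mL in mix) to NADH fluorescence; 30-min ΔRFU feeds dose-response curves.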
SNCA expr inhib – SNCA gene expression inhibition; HEK-293 SNCA-luciferase knock-in, luminescence, 24 h; Potency, µM (highest dose often 57.2 µM), actives largely listed as inhibitors; 140,000 compounds, 0.17% hits; AID 1671194; also: nearly all actives have a fitted effect of over 45% in size
IP6K1 inhibitor – IP6K1 kinase inhibition. Q92551. IP6K1 kinase, ADP-Glo luminescence, 2 h; active compounds read low. activity change, % (series mostly up to about 58 µM). 140,000 compounds, 0.81% hits; in the data active = activity change below about -25%
Target sequence (Q92551 whole entry, looked up): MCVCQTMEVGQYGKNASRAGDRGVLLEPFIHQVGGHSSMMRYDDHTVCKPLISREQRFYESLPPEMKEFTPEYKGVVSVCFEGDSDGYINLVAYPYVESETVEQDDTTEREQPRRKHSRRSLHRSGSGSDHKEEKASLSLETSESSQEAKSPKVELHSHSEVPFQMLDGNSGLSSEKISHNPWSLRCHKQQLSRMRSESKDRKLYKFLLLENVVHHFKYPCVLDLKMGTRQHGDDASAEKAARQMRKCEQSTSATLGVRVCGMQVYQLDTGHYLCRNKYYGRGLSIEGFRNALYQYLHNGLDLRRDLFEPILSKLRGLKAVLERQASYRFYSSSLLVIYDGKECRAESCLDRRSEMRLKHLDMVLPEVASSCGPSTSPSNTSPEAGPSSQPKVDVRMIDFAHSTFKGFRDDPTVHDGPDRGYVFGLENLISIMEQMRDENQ
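ADP-Glo luminescence measures ADP made by human IP6K1 during a 2 h RT reaction with ATP/IP6 (mix at 1.3 mM/130 uM); top library doses 57.5 and 19.1 uM final.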
IP6K1 inh cnf – human IP6K1 inhibition, confirmatory | shares compounds with IP6K1 inhibitor | recombinant IP6K1 kinase, ADP-Glo luminescence, 2 h | Potency, µM (top dose mostly 49 µM), hits mostly inhibitors | 1,200 compounds, 13% hits | AID 1645852; also: nearly all actives have a fitted effect of over 65% in size
Large screens that a line does not name were inactive (follow-up assays come after a bar, where shown). Only some compounds are listed: those with a hit (about 2.9% of all), similar ones and a draw of the others. Unless noted, calls follow the shape of the dose curve; as a rule, active = well fitted curve in the direction sought with a large enough effect; inconclusive = small, poorly fitted or top-dose-only effect, or another doubt; inactive = no such curve, though single readings can be large; an effect the other way counts as inactive or inconclusive.

CC(C(=O)NCc1ccccc1)n1ccc2cc(S(=O)(=O)N3CCCC3)ccc21 (centres undefined)	KDM5B inhibitor inconclusive, IP6K1 inhibitor -27 | IP6K1 inh cnf inactive
COC(=O)c1ccccc1NC(=O)c1sc2nc(C)cc(C)c2c1NC(=O)c1ccccc1OC	KDM5B inhibitor inconclusive, IP6K1 inhibitor -30 | IP6K1 inh cnf inactive
CCN1C(C(=O)c2ccccc2)=C(OC(=O)COc2ccccc2)c2ccccc2S1(=O)=O	SNCA viab count inconclusive, KDM5B inhibitor inconclusive, SNCA expr inhib inconclusive, IP6K1 inhibitor -29 | IP6K1 inh cnf inconclusive
CC(C)Cn1c(=O)c(C(=O)NCCc2ccccc2)nc2cccnc21	none (no result: KDM5B inhibitor)
CCC1CN(C(=O)Nc2ccc(C)c(F)c2)c2ccccc2S1 (centres undefined)	IP6K1 inhibitor -27 | IP6K1 inh cnf inactive
COc1ccccc1-c1ccc(CN2CCC(NC(=O)C3CCCC3)C2)cc1 (centres undefined)	none (no result: SNCA viab count, KDM5B inhibitor, SNCA expr inhib)
CN(Cc1nc(-c2ccncc2)no1)C1CCC2(CCNCC2)CC1	IP6K1 inhibitor -41 | IP6K1 inh cnf inactive
O=C(O)C1(c2cccc(Br)c2)CCC1	none (no result: SNCA viab count, SNCA expr inhib, IP6K1 inhibitor)
CC(C)(C)c1ccc(CSC2=Nc3ccccc3C3=NC(CC(=O)NCc4cccs4)C(=O)N23)cc1 (centres undefined)	KDM5B inhibitor inconclusive, IP6K1 inhibitor -26 | IP6K1 inh cnf inactive
CN(C)c1cc(=O)c2ccnc(-c3cccc(CO)c3)c2o1	IP6K1 inhibitor -25 | IP6K1 inh cnf inactive
CC(C)N(C(=O)Cn1c(CN2CCCCCC2)nc2ccccc21)c1ccccc1	none (no result: SNCA viab count, SNCA expr inhib, IP6K1 inhibitor)
COc1cccc(-c2ccc(C(=O)N3CCC(NC(=O)c4ccccc4C)CC3)cc2)c1	none (no result: KDM5B inhibitor)
C[S+](=O)([O-])c1ccc(-c2cc(C(=O)NCC(F)(F)F)nn3cccc23)cc1	none (no result: KDM5B inhibitor)
CN1c2cc(C(=O)N3CCOCC3)ccc2OCC1CC(=O)NC(C)(C)C (centres undefined)	none
CCn1c(=O)c2c(cc(C)n2C)n(CC(=O)Nc2ccccc2C)c1=O	none
COc1cc2ncnc(Nc3cc(Br)c(O)c(Br)c3)c2cc1OC	none (no result: KDM5B inhibitor) | IP6K1 inh cnf inconclusive
CN1CCN(C(=O)c2ccc(-c3ccc(N4CCCCC4)nc3)cc2)CC1	KDM5B inhibitor inconclusive
Cc1cccc(-c2nc3c4ccccc4nc(NCc4ccccc4Cl)n3n2)c1	IP6K1 inhibitor -27.2 | IP6K1 inh cnf inactive
Cc1oc2c(c(C)cc3oc(=O)c(CC(=O)NCCc4ccccc4F)c(C)c32)c1C	IP6K1 inhibitor -27 | IP6K1 inh cnf inactive
Cc1cc2c(C(C)C)c(O)c(O)c(C=O)c2c(O)c1-c1c(C)cc2c(C(C)C)c(O)c(O)c(C=O)c2c1O	SNCA viab count inconclusive, SNCA expr inhib inconclusive, IP6K1 inhibitor -59 (no result: KDM5B inhibitor) | IP6K1 inh cnf inconclusive
Cc1noc([C@@H]2CN(C(=O)c3c[nH]c4ccccc34)C[C@H]2CO)n1	none
Cc1ccc([N+](=O)[O-])cc1S(=O)(=O)N(C)/N=C/c1cnc2ccc(Br)cn12	SNCA viab count inconclusive, IP6K1 inhibitor -25.4 (no result: KDM5B inhibitor, SNCA expr inhib) | IP6K1 inh cnf inconclusive
O=C(NCc1cccc(Cl)c1)c1cc2c(s1)-c1ccccc1OC2	KDM5B inhibitor inconclusive, IP6K1 inhibitor -26 | IP6K1 inh cnf inactive
COCCN1Cc2ccc(Nc3cccnc3)nc2C(C)(C(=O)Nc2cccc(OC)c2)C1 (centres undefined)	KDM5B inhibitor inconclusive
O=C(O)CCC(=O)N[C@H]1CCN2C(=O)c3cc(-c4cccc(C(F)(F)F)c4)ccc3NC(=O)[C@H]12	none
N#Cc1ccc2ncnc(NCCc3ccccc3)c2c1	IP6K1 inhibitor -45.0 (no result: KDM5B inhibitor, SNCA expr inhib) | IP6K1 inh cnf 10.3µM
COc1ccc(Nc2nc(-c3c(C)noc3C)cc3cc(CN(C)C)oc23)cn1	SNCA viab count inconclusive, KDM5B inhibitor inconclusive
Cc1nn(-c2ccccc2)c2c1C(C1CC1)N(CC1CN(C(=O)C3CC3)C1)C2=O (centres undefined)	none (no result: SNCA viab count, KDM5B inhibitor, SNCA expr inhib)
CCc1ccc(-n2c(=O)c3c4c(sc3n(Cc3ccc(F)cc3)c2=O)CCCC4)cc1	IP6K1 inhibitor -28.0 | IP6K1 inh cnf inactive
CN1CCN(c2cccc(Nc3nc4c(-c5ccc(S(C)(=O)=O)cc5)cccn4n3)c2)CC1	none (no result: KDM5B inhibitor) | IP6K1 inh cnf inactive
FC(F)(F)c1ccccc1-c1nc(NCc2ccc(-c3ccc(Cl)c(Cl)c3)cc2)c2ccccc2n1	none (no result: SNCA viab count, KDM5B inhibitor, SNCA expr inhib, IP6K1 inhibitor) | IP6K1 inh cnf inactive
CCC(=O)c1ccc(NC(C)=O)cc1O	none (no result: SNCA viab count, SNCA expr inhib, IP6K1 inhibitor)
O=C(c1ccccc1F)N1CCN(Cc2ccccc2-c2ccccc2F)CC1	none (no result: KDM5B inhibitor)
Cc1oc2ccc(O)c(CN(C)Cc3ccccc3)c2c1C(=O)Nc1ccccc1	IP6K1 inhibitor -28.3 | IP6K1 inh cnf inactive

Source: PubChem (National Center for Advancing Translational Sciences (NCATS))
